Test results: PubChem BioAssay
Activity calls are given as the source filed them. Unless noted, how the calls were made is not given here.

Legend:
[1] = circadian clock period modulators, cell-based, LOPAC library, luminescence reporter (AID 2774); conditions: circadian reporter cells, at 7 µM, actives lie on both sides;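 further: values are relative to mean of DMSO wells on each plate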
[2] = test system: Hepatitis C virus NS3 helicase; assay: HCV NS3 helicase inhibitors, primary screen, biochemical, fluorescence polarization, LOPAC1280 library (AID 687035; in the data active means inhibition above about 37%); conditions: Purified HCV NS3 helicase, Cy5-dT15 ssDNA binding fluorescence polarization; stronger effect = higher value; concentration not given here
[3] = Cy5 fluorescence quenching or enhancement artefacts, artefact control for HCV NS3 helicase inhibitor project, biochemical, LOPAC1280 (AID 687037); conditions: Cy5-DNA-NS3h complex fluorescence interference counterscreen
[4] = sensitizers of A549 cells to miR-34 induction, primary screen, imaging, A549 dox-inducible miR-34, nuclei and caspase counts (AID 1347080;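 active means compounds whose cell count with miR-34 switched on is under 0.7 times the count with it off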); conditions: A549 miR-34 inducible, Hoechst nuclei count, 48 h
[5] = modifiers of HSF1 nuclear foci, imaging, Selleck Cancer Library (AID 1347162; in the data active means plate-normalised HSF1 focus index below about 0.46); conditions: human cells, at 10 µM; SSMD: measured here: HSF1 foci SSMD mean; cell count: measured here: cell number; plate-normalised HSF1 focus index: stronger effect = lower value
[6] = hESC survival regulators, cell-based (AID 493140); conditions: human embryonic stem cell survival screen; stronger effect = higher value;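 further: cells exposed to compounds for four days before counting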
[7] = inhibitors of Cryptococcus chitosan production, flow cytometry, Cibacron Brilliant Red staining (AID 1347148); conditions: Cryptococcus neoformans chitosan, stronger effect = lower value; at 10 µM unless noted;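 further: compound exposure lasted three days at 37 degrees C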
[8] = survival rescue of mitochondrial mutant cells in low glucose, primary screen, MELAS cybrids, Rieske KO mouse fibroblasts, CellTiter-Glo (AID 1508586;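 active means mean z-score across replicates of 1.96 or higher in either the MELAS or the Rieske mutant cell line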;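 further: z relative to plate mean and SD of compound and empty wells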)
[9] = phospholipid biosynthesis inhibitors in animal cells, primary screen, cell-based, LOPAC library, screen 4 (AID 1347384); conditions: phospholipid biosynthesis inhibition screen, at 10 µM
[10] = viability rescue of complex I mutant cybrids, primary screen, cell-based, galactose medium, ATP luminescence (AID 1645843;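 active means z-score of at least 1.8 in each of two replicates, scored against plate mean and spread of sample wells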;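 further: positive z means more ATP and so rescue of galactose-driven cybrid death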); conditions: complex I mutant cybrid cells, 72 h, stronger effect = higher value
[11] = liver-stage malaria parasite growth inhibition, primary screen, cell-based, HepG2, luciferase luminescence, HepG2 viability (AID 624349; in the data active means parasite load remaining mostly below about 12%, no sharp cut-off; inactive means mostly above about 10%;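 further: 100% = mean of DMSO negative control wells on the same plate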); conditions: P. berghei liver stage in HepG2, luciferase luminescence, concentration not given here; parasite load remaining: stronger effect = lower value; viability: measured here: HepG2 viability without parasites
[12] = biological target: NAD(+) hydrolase SARM1 (Homo sapiens) (UniProt Q6SZW1); assay: SARM1 TIR NADase inhibitors, cell lysate, NAD-Glo luminescence (AID 1508614;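 active means compound whose remaining NAD level is above about 45 nM, limit read from the data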); conditions: SAM-TIR HEK293T lysate NADase, at 1 µM, stronger effect = higher value
Sequence of NAD(+) hydrolase SARM1 (Homo sapiens) (Q6SZW1 whole entry, looked up): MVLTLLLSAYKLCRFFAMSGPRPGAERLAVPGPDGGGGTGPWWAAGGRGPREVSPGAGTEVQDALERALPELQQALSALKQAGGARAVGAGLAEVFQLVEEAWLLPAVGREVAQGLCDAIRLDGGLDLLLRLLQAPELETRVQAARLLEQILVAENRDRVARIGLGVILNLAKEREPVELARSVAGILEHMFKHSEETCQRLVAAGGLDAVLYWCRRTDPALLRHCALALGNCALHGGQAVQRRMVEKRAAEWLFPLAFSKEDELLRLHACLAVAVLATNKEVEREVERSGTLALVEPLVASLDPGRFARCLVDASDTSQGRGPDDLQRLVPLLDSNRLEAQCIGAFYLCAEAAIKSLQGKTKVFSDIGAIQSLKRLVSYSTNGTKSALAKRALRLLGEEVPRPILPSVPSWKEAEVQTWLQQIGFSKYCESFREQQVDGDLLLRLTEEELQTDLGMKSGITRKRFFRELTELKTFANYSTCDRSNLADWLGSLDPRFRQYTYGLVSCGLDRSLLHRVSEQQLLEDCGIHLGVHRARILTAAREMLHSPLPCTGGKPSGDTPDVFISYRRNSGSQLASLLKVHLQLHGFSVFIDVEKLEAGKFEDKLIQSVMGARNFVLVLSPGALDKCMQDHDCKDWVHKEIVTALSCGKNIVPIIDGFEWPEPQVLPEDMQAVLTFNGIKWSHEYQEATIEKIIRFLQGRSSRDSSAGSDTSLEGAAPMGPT

[13] = stronger effect = lower value, cell number ratio, induced over uninduced
[14] = measured here: relative caspase fold change +Dox/-Dox
[15] = measured here: total cells with miR-34 induction, stronger effect = lower value
[16] = measured here: total cells without miR-34 induction

With `N=C(N)SCCc1ccc(CCSC(=N)N)cc1` the period change [1] was -0.135 h (inactive), the inhibition [2] was -5% (inactive) and the fluorescence ratio (interference) [3] was 0.9 (inactive). For the same compound, the fold change [4, 13] was 1.11 (inactive), the fold change [4, 14] was 0.636 and the cell count [4, 15] was 5830. It also gave a cell count [4, 16] of 5230, an SSMD [5] of 1.43 and a cell count [5] of 7320. For the same compound, the plate-normalised HSF1 focus index [5] was 1.08 (inactive).

In the case of `CCCCCCCCCCCCCCCC(=O)N[C@H](CN1CCOCC1)[C@H](O)c1ccccc1`, the survival [6] is reported as 83.7 (inactive), the fold change [4, 13] is reported as 1 (inactive) and the fold change [4, 14] is reported as 1.57. For the same compound, the cell count [4, 15] was 5590, the cell count [4, 16] was 5590 and the fold fluorescence [7] was 5.42 (inactive).

With `C=CC(=O)N1CCCC(n2nc(-c3ccc(Oc4ccccc4)cc3)c3c(N)ncnc32)C1` (configuration not stated) the fold change [4, 13] was 0.863 (inactive), the fold change [4, 14] was 0.762 and the cell count [4, 15] was 7670. It also gave a cell count [4, 16] of 8890, an SSMD [5] of 2.74 and a cell count [5] of 7290. For the same compound, the plate-normalised HSF1 focus index [5] was 1.17 (inactive), the z-score ([8]; MELAS cybrid survival, CellTiter-Glo 48 h, stronger effect = higher value) was -0.153 (inactive) and the z-score ([8]; Rieske KO mouse fibroblast survival, CellTiter-Glo 72 h) was -0.517.

With `COC(=O)C1=C(C)NC(C)=C(C(=O)OC)C1c1cccc(NC(=O)NCCCN2CCC(c3cccc(OC)c3)CC2)c1` the fold change [4, 13] was 1.58 (inactive), the fold change [4, 14] was 0.349 and the cell count [4, 15] was 2200. The cell count [4, 16] was 1390, the outcome [9] was “inactive” and the z-score [10] was -1.35 (inactive).

In the case of `CCCCC/C=C\CC1OC1C/C=C\C/C=C\CCCC(=O)O` (configuration not stated), the survival [6] is reported as 104 (inactive), the fold change [4, 13] is reported as 1.05 (inactive) and the fold change [4, 14] is reported as 1.1. For the same compound, the cell count [4, 15] was 5770, the cell count [4, 16] was 5500 and the fold fluorescence [7] was 6.17 [at 1 µM] (inactive).

For `Nc1ncnc2c1c(-c1ccc(Oc3ccccc3)cc1)cn2C1CCCC1`, the period change [1] was 0.07 h (inactive), the parasite load remaining [11] was 28.7% (inactive) and the viability [11] was 78.8%. For the same compound, the inhibition [2] was 2% (inactive), the fluorescence ratio (interference) [3] was 1 (inactive) and the fold change [4, 13] was 1.28 (inactive). It also gave a fold change [4, 14] of 0.999, a cell count [4, 15] of 4440 and a cell count [4, 16] of 3470. The SSMD [5] was -0.154, the cell count [5] was 6750 and the plate-normalised HSF1 focus index [5] was 0.99 (inactive). For the same compound, the outcome [9] was “inactive” and the z-score [10] was -1.02 (inactive).

In the case of `CO[C@H]1O[C@@H]2O[C@]3(C)CC[C@@H]4[C@@H](C)CC[C@H]([C@H]1C)[C@]24OO3`, the fold change [4, 13] is reported as 0.984 (inactive), the fold change [4, 14] is reported as 1.93 and the cell count [4, 15] is reported as 9680. For the same compound, the cell count [4, 16] was 9830, the outcome [9] was “inactive” and the z-score [10] was -0.71 (inactive).

For `COC(=O)[C@@H](N)CSC/C=C(\C)CC/C=C(\C)CCC=C(C)C`, the survival [6] was 74.2 (inactive), the fold change [4, 13] was 0.927 (inactive) and the fold change [4, 14] was 1.37. For the same compound, the cell count [4, 15] was 6060, the cell count [4, 16] was 6540 and the fold fluorescence [7] was 4.53 (inactive).

In the case of `O=C(Nc1ccc2[nH]ncc2c1)C1CCC1`, the fold change [4, 13] is reported as 1.01 (inactive), the fold change [4, 14] is reported as 1.17 and the cell count [4, 15] is reported as 9900. The cell count [4, 16] was 9790, the outcome [9] was “inactive” and the z-score [10] was 0.43 (inactive).

With `O=C(NOCC1CC1)c1cc(Br)c(F)c(F)c1Nc1ccc(I)cc1Cl` the fold change [4, 13] was 1.16 (inactive), the fold change [4, 14] was 1.35 and the cell count [4, 15] was 1380. The cell count [4, 16] was 1180, the outcome [9] was “inactive” and the z-score [10] was -1.36 (inactive).

With `CCCCC/C=C\C/C=C\CC1OC1C/C=C\CCCC(=O)O` (configuration not stated) the survival [6] was 95.7 (inactive), the fold change [4, 13] was 1.01 (inactive) and the fold change [4, 14] was 1.19. The cell count [4, 15] was 5810, the cell count [4, 16] was 5750 and the fold fluorescence [7] was 5.26 [at 1 µM] (inactive).

For `COc1ccc(C(=O)/C(Cc2cc(OC)c(OC)c(OC)c2)=C(\C(=O)O)c2ccc3c(c2)OCO3)cc1`, the fold change [4, 13] was 1.31 (inactive), the fold change [4, 14] was 1.24 and the cell count [4, 15] was 3900. The cell count [4, 16] was 2980, the outcome [9] was “inactive” and the z-score [10] was -1.33 (inactive).

For `Cc1nc2n(c(=O)c1CCN1CCC(c3noc4cc(F)ccc34)CC1)CCCC2O` (configuration not stated), the inhibition [2] was -4% (inactive), the fluorescence ratio (interference) [3] was 1 (inactive) and the fold change [4, 13] was 1.04 (inactive). For the same compound, the fold change [4, 14] was 0.907, the cell count [4, 15] was 9980 and the cell count [4, 16] was 9570. The outcome [9] was “inactive”, the remaining NAD [12] was 10 nM (inactive) and the z-score [10] was -0.155 (inactive).

With `CC[C@H]1OC(=O)[C@H](C)[C@@H](O[C@H]2C[C@@](C)(OC)[C@@H](O)[C@H](C)O2)[C@H](C)[C@@H](O[C@@H]2O[C@H](C)C[C@H](NC)[C@H]2O)[C@](C)(O)C[C@@H](C)CN(C)[C@H](C)[C@@H](O)[C@]1(C)O` the fold change [4, 13] was 1.02 (inactive), the fold change [4, 14] was 1.41 and the cell count [4, 15] was 10700. The cell count [4, 16] was 10400, the outcome [9] was “inactive” and the z-score [10] was 0.37 (inactive).

In the case of `O=C1c2ccccc2C(=O)c2c(NCCc3ccc(O)cc3)ccc(NCCc3ccc(O)cc3)c21`, the inhibition [2] is reported as 13% (inactive), the fluorescence ratio (interference) [3] is reported as 1.1 (inactive) and the fold change [4, 13] is reported as 1.15 (inactive). For the same compound, the fold change [4, 14] was 1.12, the cell count [4, 15] was 4510 and the cell count [4, 16] was 3920. For the same compound, the SSMD [5] was 0.452, the cell count [5] was 6780 and the plate-normalised HSF1 focus index [5] was 1.04 (inactive). For the same compound, the outcome [9] was “active” and the z-score [10] was -0.96 (inactive).

With `CCCCN(CC)c1nc(C)nc2c1c(C)cn2-c1c(C)cc(C)cc1C` the fold change [4, 13] was 1.08 (inactive), the fold change [4, 14] was 0.964 and the cell count [4, 15] was 6200. For the same compound, the cell count [4, 16] was 5770, the outcome [9] was “inactive” and the z-score [10] was -1.29 (inactive).

For `NC(N)=NCCNS(=O)(=O)c1cccc2cnccc12`, the survival [6] was 124 (inactive), the parasite load remaining [11] was 46.9% (inactive) and the viability [11] was 111%. The fold change [4, 13] was 0.914 (inactive), the fold change [4, 14] was 0.868 and the cell count [4, 15] was 2220. For the same compound, the cell count [4, 16] was 2430 and the fold fluorescence [7] was 3.91 [at 170.4 µM] (inactive).

With `CN(C)CC(O)Cn1c2ccc(Br)cc2c2cc(Br)ccc21` (configuration not stated) the fold change [4, 13] was 0.735 (inactive), the fold change [4, 14] was 1.58 and the cell count [4, 15] was 200. For the same compound, the cell count [4, 16] was 272 and the outcome [9] was “inactive”.

For `NS(=O)(=O)c1ccc(-n2nc(C(F)(F)F)cc2-c2ccc(Cl)cc2)cc1`, the fold change [4, 13] was 1.1 (inactive), the fold change [4, 14] was 0.617 and the cell count [4, 15] was 7530. For the same compound, the cell count [4, 16] was 6870, the outcome [9] was “inactive” and the z-score [10] was 2.57 (active).

With `CC(N)=O` the period change [1] was -0.19 h (inactive), the inhibition [2] was 0% (inactive) and the fluorescence ratio (interference) [3] was 0.9 (inactive). For the same compound, the fold change [4, 13] was 1.08 (inactive), the fold change [4, 14] was 1.34 and the cell count [4, 15] was 10600. For the same compound, the cell count [4, 16] was 9870, the outcome [9] was “inactive” and the z-score [10] was 1.1 (inactive).
